For 36 molecules, growth inhibition results are on record in PubChem BioAssay (NCI).

This is part of a sample that, as a whole, favours compounds with a hit. Of some 79,000 tested, about 15% had one in any assay. Unmarked numbers belong to inactive results. The source made the active and inactive calls. Cut-off read from the data, not from the text of the source: active = growth inhibition above about 70%; inactive = the rest.

The nature of experiment [1]: NCI Yeast Anticancer Drug Screen. Data for the mec2-1 strain (AID 157). As to conditions: S. cerevisiae mec2-1 strain, at 50.0 µM, active compounds read high. The method, boiled down:
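Compounds were applied to mec2-1 yeast cells. Their growth was then compared with that of vehicle-treated cultures to give growth inhibition.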

Experiment [2] can be described thus: NCI Yeast Anticancer Drug Screen. Data for the sgs1 mgt1 strain (AID 161).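 Note: 0% = growth of cultures given vehicle only.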 As to conditions: S. cerevisiae sgs1 mgt1 strain, at 50.0 µM, active compounds read high. Put shortly: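 This yeast growth screen uses a strain with defined DNA-repair lesions; compound-treated growth is compared with vehicle-treated growth.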
Experiment [3] can be described thus: NCI Yeast Anticancer Drug Screen. Data for the cln2 rad14 strain (AID 165).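 Note: 0% = growth equal to vehicle treated cultures.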 To be noted: S. cerevisiae cln2 rad14 strain, at 50.0 µM, active compounds read high. Put shortly: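 Strain: cln2 rad14 yeast, altered in cell cycle control and DNA damage repair. Read-out: growth inhibition vs vehicle.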
Experiment [4] is described as follows: NCI Yeast Anticancer Drug Screen. Data for the bub3 strain (AID 167). To be noted: S. cerevisiae bub3 mutant strain, at 50.0 µM, active compounds read high. The method, boiled down:
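Inhibition values come from growth of compound-treated mutant yeast normalised to vehicle-treated controls.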

Experiment [5] in a line: NCI Yeast Anticancer Drug Screen. Data for the mlh1 rad18 strain (AID 175). As to conditions: S. cerevisiae mlh1 rad18 strain growth inhibition; at 50.0 µM; active compounds read high. Put shortly: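 A repair-deficient yeast strain is exposed to test compound, and growth is scored relative to vehicle-treated controls.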

Regarding `C=C(CN(C)C)C1(c2ccccc2)CC2(CCCC2)C(=O)O1` (centres undefined), the growth inhibition in experiment [1] is 12%; in experiment [2], 13.3%; in experiment [3] it was -4.75%; in experiment [4], 11.9%; in experiment [5], 25.5%.

`COCCCNC(=O)C1=CCCN(C)C1`: the growth inhibition is -3.45% in experiment [1]; -3.55% in experiment [2]; -2.45% in experiment [3]; -1.55% in experiment [4]; -3.3% in experiment [5].

On to `COc1cc(C2=N/C(=C\c3cc(Br)cc(Br)c3O)C(=O)O2)cc(OC)c1OC`, for which the growth inhibition in experiment [1] was 94.5% (active); in experiment [2], 88.2% (active); in experiment [3], 98.7% (active); in experiment [4], 98.5% (active); in experiment [5], 92.3% (active).

Take `COc1ccc(/C=C2\N=C(c3ccccc3)OC2=O)c(Cl)c1OC`: the growth inhibition was -3.5% in experiment [1]; -25% in experiment [2]; 1.6% in experiment [3]; -5.25% in experiment [4]; -3% in experiment [5].

As to `CC(C)[C@@H]1CC[C@@H](C)C[C@H]1OC(=O)c1c2n(c3ccccc13)C[C@H]1OC(C)(C)O[C@@H]21`, the growth inhibition in experiment [1] is -6.65%; in experiment [2], 7.4%; in experiment [3], 22.9%; in experiment [4], 15.2%; in experiment [5] it was -46.2%.

Turning to `CC(=O)OCC1OC(n2nc(/C=C/c3ccccc3)c(=O)n(-c3ccccc3)c2=S)C(OC(C)=O)C(OC(C)=O)C1OC(C)=O` (centres undefined), the growth inhibition in experiment [1] was 20.6%; in experiment [2], 8.85%; in experiment [3] it was -10.3%; in experiment [4] it was -0.45%; in experiment [5], 31.9%.

With `CC1OC(c2ccccc2)C(=O)N1C1(C)C(=O)N2CCOC21c1ccccc1` (centres undefined), the growth inhibition was 11.2% in experiment [1]; 2.15% in experiment [2]; 5% in experiment [3]; -1.95% in experiment [4]; -3.05% in experiment [5].

As to `OCCN(CO)CCO`, the growth inhibition in experiment [1] was 6.35%; in experiment [2], -0.25%; in experiment [3] it was -2.6%; in experiment [4] it was 2.6%; in experiment [5], -25.2%.

Regarding `O=C1c2cccc3cc([N+](=O)[O-])cc(c23)C(=O)N1C(Cc1ccccc1)c1ccccc1` (centres undefined), the growth inhibition was -6.05% in experiment [1]; 16.4% in experiment [2]; 15.1% in experiment [3]; 10.6% in experiment [4]; 19.1% in experiment [5].

For the molecule `c1ccc(Cc2[nH]nc(-c3n[nH]c(Cc4ccccc4)c3-c3ccccc3)c2-c2ccccc2)cc1`, the growth inhibition was 18.1% in experiment [1]; -9.65% in experiment [2]; -8.35% in experiment [3]; -20.6% in experiment [4]; 8.4% in experiment [5].

As for `Oc1ccc(O)c2c1CC=CC2`, the growth inhibition in experiment [1] was 22.6%; in experiment [2] it was 27.9%; in experiment [3] it was 13%; in experiment [4] it was 18.3%; in experiment [5], 16.4%.

With `COC(=O)C(C(=O)C(=O)Nc1ccc([N+](=O)[O-])cc1)c1nc2ccc([N+](=O)[O-])cc2[nH]c1=O` (centres undefined), the growth inhibition is -3.1% in experiment [1]; -32.5% in experiment [2]; -41.2% in experiment [3]; -0.85% in experiment [4]; 8.75% in experiment [5].

`CCOC(=O)C(C(=O)OCC)=C(C)C`: the growth inhibition in experiment [1] was -32%; in experiment [2] it was -12.2%; in experiment [3], -3.1%; in experiment [4] it was -26.1%; in experiment [5] it was -37.3%.

Take `Nc1nc(N)nc(-c2ccccc2NS(=O)(=O)c2ccc([N+](=O)[O-])cc2)n1`: the growth inhibition in experiment [1] is 21.8%; in experiment [2] it was 6.2%; in experiment [3], 3.45%; in experiment [4], 11.2%; in experiment [5], 38.4%.

Turning to `NC(=O)NC(=O)c1ccco1`, the growth inhibition in experiment [1] is -1.55%; in experiment [2], 28.9%; in experiment [3] it was 17.1%; in experiment [5], 16%.

As for `COc1ccccc1Nc1nc(NNC(=O)Cc2ccccc2)nc(NNC(=O)c2ccncc2)n1`, the growth inhibition was 36.2% in experiment [1]; 25.3% in experiment [2]; 17.6% in experiment [3]; 22.7% in experiment [4]; 25.6% in experiment [5].

Turning to `CC(C)CCC(C)c1ccncc1` (centres undefined), the growth inhibition is 0.4% in experiment [1]; -7.05% in experiment [2]; -6.5% in experiment [3]; 3.35% in experiment [4]; 0.45% in experiment [5].

Take `NC(=O)C(CNCc1ccccc1)NCc1ccccc1` (centres undefined): the growth inhibition was 14.2% in experiment [1]; 3.1% in experiment [2]; -8.5% in experiment [3]; 3.6% in experiment [4]; -11.4% in experiment [5].

In the case of `O=C1NC(=S)NC(=O)C1=Cc1ccccc1OCc1ccccc1`, the growth inhibition was -16.1% in experiment [1]; -0.55% in experiment [2]; -50.6% in experiment [3]; 1.6% in experiment [4]; -16.6% in experiment [5].

Regarding `COc1ccc([N+](=O)[O-])cc1NC(=S)NC(=O)c1cccc(Br)c1`, the growth inhibition in experiment [1] was 4.2%; in experiment [2] it was -0.1%; in experiment [3], -63.6%; in experiment [4], 3.7%; in experiment [5] it was 1.55%.

On to `CCOC(=O)Nc1c2ccccc2c(NC(=O)OCC)c2ccccc12`, for which the growth inhibition was 8.9% in experiment [1]; 1% in experiment [2]; 12.8% in experiment [3]; 15% in experiment [4]; -6% in experiment [5].

As for `CC(=O)OC(C(=O)Nc1nncs1)c1ccccc1` (centres undefined), the growth inhibition was -22.9% in experiment [1]; 7.25% in experiment [2]; 8.05% in experiment [3]; 11.2% in experiment [4]; 18.1% in experiment [5].

In the case of `CC(/C=C/C(=O)c1sc(C(N)=S)nc1C)=C\c1ccccc1`, the growth inhibition was -13.1% in experiment [1]; -6.8% in experiment [2]; 10.8% in experiment [3]; -5.8% in experiment [4]; 22.2% in experiment [5].

Regarding `CCCCCC(CC)OC(=O)Nc1cccc2ccccc12` (centres undefined), the growth inhibition is 7.2% in experiment [1]; 10.7% in experiment [2]; -9.15% in experiment [3]; -3.35% in experiment [4]; 0.1% in experiment [5].

Consider `O=C(O)CSc1nc2ccc(N3C(=O)C4C5C=CC(C5)C4C3=O)cc2s1` (centres undefined), for which the growth inhibition in experiment [1] was -2.65%; in experiment [2], -2.5%; in experiment [3] it was 11.3%; in experiment [4], -2.5%; in experiment [5], 6.15%.

`O=Cc1cccc2ccc3cccc(C(=O)O)c3c12`: the growth inhibition in experiment [1] is 12%; in experiment [2], 17.9%; in experiment [3] it was 13.2%; in experiment [4] it was 30.1%; in experiment [5], -8.7%.

As to `O=C(NC1CCCCC1C1CCCCC1)c1ccc(Cl)cc1` (centres undefined), the growth inhibition in experiment [1] was 2.5%; in experiment [2] it was -1.3%; in experiment [3] it was -10.9%; in experiment [4], 7.15%; in experiment [5], 6.45%.

Consider `O=C/C=C/N=c1ccn(O)cc1`, for which the growth inhibition was 3.45% in experiment [1]; 3.05% in experiment [2]; -2.1% in experiment [3]; 4.25% in experiment [4]; 2.1% in experiment [5].

With `CC1CCC2OC23C(=O)C2OC2C(C(C)(C)O)C13C` (centres undefined), the growth inhibition in experiment [1] was -2.35%; in experiment [2] it was -10.7%; in experiment [3] it was 2.5%; in experiment [4], 5.65%; in experiment [5] it was 12.8%.

Regarding `O=C(O)C1CCC(C(=O)O)CC1.[NH-]C1CCCCC1[NH-].[Pt+2]` (centres undefined), the growth inhibition in experiment [1] is -29.9%; in experiment [2], -1.15%; in experiment [3], 6.9%; in experiment [4], -19.9%; in experiment [5], -70.4%.

As to `Oc1cc(O)c(Cl)cc1Cl`, the growth inhibition in experiment [1] was -4.25%; in experiment [2], -22.8%; in experiment [3], -2.95%; in experiment [4] it was -12.3%; in experiment [5], 23.3%.

Regarding `CCc1n[nH]c(=S)n1/N=C/c1ccc(-c2ccc([N+](=O)[O-])cc2)o1`, the growth inhibition in experiment [1] is -17.6%; in experiment [2], -14%; in experiment [3], 9.85%; in experiment [4], -14.1%; in experiment [5] it was 10.3%.

`CCCCC1(O)c2ccc3ccccc3c2C(O)(CCCC)c2cccc(-c3ccccc3)c21` (centres undefined): the growth inhibition is -0.05% in experiment [1]; 10.2% in experiment [2]; -1.75% in experiment [3]; -3.15% in experiment [4]; 38.8% in experiment [5].

Consider `COC(=O)CCCCCCCCCCC1C=CCC1` (centres undefined), for which the growth inhibition in experiment [1] is -23%; in experiment [2], 11.4%; in experiment [3], 9.8%; in experiment [4], -3.45%; in experiment [5] it was 0.5%.

With `CNC(=O)OCc1c(COC(=O)NC)c(C)n(-c2ccc(F)cc2)c1C`, the growth inhibition is 14.8% in experiment [1]; 4.55% in experiment [2]; 0.5% in experiment [3]; 50.3% in experiment [4]; -12.2% in experiment [5].

For `CN(CC(=O)O)c1ncc2c(n1)-c1ccccc1SC2`, the growth inhibition in experiment [1] is 4.95%; in experiment [2], 5.15%; in experiment [3] it was 10.3%; in experiment [4], -14.3%; in experiment [5], -6.3%.
